45 sequences from article PMC7819943, “Rice protein-binding microarrays: a tool to detect cis-acting elements near promoter regions in rice” can be followed below.

In all, about 35,000 sequences were measured (“fluorescence intensity (a.u.)”: median about 10,000, highest 2% from about 52,000 on). The sample holds the highest values, similar sequences and a random draw of the others, so the mix is not that of the screen.

For the test, the target named is T1, OsWOX13 (Oryza sativa, UniProt Q5QMM3 1-267).
T1 sequence: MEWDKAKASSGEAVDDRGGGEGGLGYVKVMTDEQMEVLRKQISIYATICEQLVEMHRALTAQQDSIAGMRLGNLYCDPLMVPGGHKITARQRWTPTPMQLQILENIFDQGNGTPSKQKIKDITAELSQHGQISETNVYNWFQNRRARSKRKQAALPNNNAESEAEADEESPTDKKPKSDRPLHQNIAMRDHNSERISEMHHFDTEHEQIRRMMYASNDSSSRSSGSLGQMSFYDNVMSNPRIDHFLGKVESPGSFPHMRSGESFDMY
Put plainly: protein-binding microarray (RPBM); PBS, 2% BSA, 51.3 ng/ul salmon testes DNA, 50 uM zinc acetate, 200 nM TF, 25 C, 1 h; high values mean tight binding. The settings on record: protein: recombinant; tags: N-terminal polyhistidine and DsRed monomer fusion (pET32a); label: CyDye5-dUTP incorporated in the synthesized complementary strand; 3' TTTTT single-stranded linker to array surface; dsDNA, one strand shown. The essentials:
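Polyhistidine-tagged DsRed fusions of transcription factors, joined at the N-terminus, were expressed in E. coli BL21-CodonPlus and isolated on Ni–NTA. They were incubated at 200 nM for 1 h at 25 °C on a custom Agilent array, double-stranded and BSA-blocked, in PBS with 2% BSA, salmon testes DNA and 50 µM zinc acetate. The binding signal is per-feature fluorescence intensity (arbitrary units) read on an Axon 4000B scanner after washing.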
As for “ACTTATATTCTTTAACTTATGATTGGAGGTATATACTATACGGAGTCACCTAGTGCAG”, the binding signal was 5760 fluorescence intensity (a.u.).

Turning to “TAGATTGATTGTTACTCCGTACATAACCTTGTCTTCTTCGCGGAGTCACCTAGTGCAG”, the binding signal is 55400 fluorescence intensity (a.u.).

Turning to “GTACCAATTTAATTTATGTATCAATAAGAACATATCATGTCGGAGTCACCTAGTGCAG”, the binding signal is 22800 fluorescence intensity (a.u.).

“TCTGATTGATGATGACGATGATGGCGGCTGTGCAGCTGAACGGAGTCACCTAGTGCAG”: the binding signal is 47600 fluorescence intensity (a.u.).

As for “GCAATAATTAATAAGGCTCTAGGATAATTCAAATGGTTTTCGGAGTCACCTAGTGCAG”, the binding signal was 9520 fluorescence intensity (a.u.).

As to “AAAGTGACTGAATTTTAAGTCATCGGAAATTTACACGCTCCGGAGTCACCTAGTGCAG”, the binding signal was 15400 fluorescence intensity (a.u.).

Turning to “TCTTGTAATTATTCTATGTTTAATACTCTAAATTAGCATCCGGAGTCACCTAGTGCAG”, the binding signal is 20000 fluorescence intensity (a.u.).

Take “GTGATAATTTAGTTACTAAACATGTTGTGAAACTTTATCTCGGAGTCACCTAGTGCAG”: the binding signal is 3720 fluorescence intensity (a.u.).

Take “AAGCCAATTAAACAACCAGATACTCAAGTTATAACATAATCGGAGTCACCTAGTGCAG”: the binding signal is 3700 fluorescence intensity (a.u.).

In the case of “AAGATTGAAGGCAACCAAACCAACAAGGATGGATGCTTCTCGGAGTCACCTAGTGCAG”, the binding signal was 16500 fluorescence intensity (a.u.).

On to “TTTAATTTGTTCATTAAAGACCTAAGAGCTAATAAACGGACGGAGTCACCTAGTGCAG”, for which the binding signal is 23100 fluorescence intensity (a.u.).

Take “TAACTAATTACCAAACAGATCGTACCCCACCATAAGAATCCGGAGTCACCTAGTGCAG”: the binding signal was 29200 fluorescence intensity (a.u.).

As for “GTGATTGGATCTGTAATTATCAATCTCTCTCTCTCTCTCTCGGAGTCACCTAGTGCAG”, the binding signal was 64600 fluorescence intensity (a.u.).

Turning to “AAAACAGTTTGATTAGCTTTCTGTCGAATCTGTCATGCATCGGAGTCACCTAGTGCAG”, the binding signal is 16500 fluorescence intensity (a.u.).

“ATAACTAATAAATGATTGAATTAGATGAATAGGTAGTTTCCGGAGTCACCTAGTGCAG”: the binding signal is 31000 fluorescence intensity (a.u.).

Regarding “CGATGATTGTAATCTCATTGAACAGATGATCCTTCAGGATCGGAGTCACCTAGTGCAG”, the binding signal was 52400 fluorescence intensity (a.u.).

Consider “AAGCCTAATTAATCCATCCTTAGCAGATGTGGGTTACCGTCGGAGTCACCTAGTGCAG”, for which the binding signal is 8630 fluorescence intensity (a.u.).

Consider “GATTTGATTTAAATCTTGAATAAATTTAATAAAATCCTATCGGAGTCACCTAGTGCAG”, for which the binding signal is 10000 fluorescence intensity (a.u.).

Take “TGTGTTCTTGATTTGTGTTGTGTTTGTAGATCGTAGTTTGCGGAGTCACCTAGTGCAG”: the binding signal is 10200 fluorescence intensity (a.u.).

As to “GGTTGGATGGTTGGATTTGATGTGGATTTGAATTGTTATGCGGAGTCACCTAGTGCAG”, the binding signal is 7890 fluorescence intensity (a.u.).

Consider “CAACGGTTAGATTAGATTGGTACTTCATGGTACATCGTGGCGGAGTCACCTAGTGCAG”, for which the binding signal is 43200 fluorescence intensity (a.u.).

In the case of “TCTAATTACTTCATGATTTGATAATTTGGTGTTACAGTAACGGAGTCACCTAGTGCAG”, the binding signal is 52400 fluorescence intensity (a.u.).

“TGAGCTGATTGATCGTCTGAAGGGTGTCTGATTGTCAAGTCGGAGTCACCTAGTGCAG”: the binding signal is 52800 fluorescence intensity (a.u.).

On to “GATGAAGATTGATATTACCTGCGGCCGCCGGCGCCGCTGTCGGAGTCACCTAGTGCAG”, for which the binding signal was 7110 fluorescence intensity (a.u.).

Take “AGCCTAATTAATCCGTCATTAGCAAATATTTACTGTAGCACGGAGTCACCTAGTGCAG”: the binding signal is 28400 fluorescence intensity (a.u.).

Take “TTCATTAATTGATTATTACTAGTAGGGATGGTTGGTTCAACGGAGTCACCTAGTGCAG”: the binding signal is 30700 fluorescence intensity (a.u.).

On to “TACACGAGATTGGAGGCACTAGGCCTCAGTACATGGCACGCGGAGTCACCTAGTGCAG”, for which the binding signal was 3870 fluorescence intensity (a.u.).

As to “TATTAAGAATTAGATTAGGATTAGGATTGTGTCAATGTTCCGGAGTCACCTAGTGCAG”, the binding signal was 4860 fluorescence intensity (a.u.).

Turning to “TTGTGACTTGACTTTGCCAATCTTAGTCTATTTTCTCGAGCGGAGTCACCTAGTGCAG”, the binding signal was 5270 fluorescence intensity (a.u.).

“CTCGCCATCTTCGCCGTCCTTGCTTTCTTATATAAATTTTCGGAGTCACCTAGTGCAG”: the binding signal is 4080 fluorescence intensity (a.u.).

Take “GAAAATAGTATGATTGAAAATGACGTAAAGTGAATAGACCCGGAGTCACCTAGTGCAG”: the binding signal is 23000 fluorescence intensity (a.u.).

As to “CCCCAAATCCCACTCCAATCACCACCGCTTCTTCTCCTCCCGGAGTCACCTAGTGCAG”, the binding signal is 6580 fluorescence intensity (a.u.).

As to “GAAAATTAGTAGAGAACTAATTAGGGATAAAGTCATTATTCGGAGTCACCTAGTGCAG”, the binding signal was 13000 fluorescence intensity (a.u.).

Regarding “GTCAACTGGAAATTGAAATTCAGCCAAAATTAGTGATCAGCGGAGTCACCTAGTGCAG”, the binding signal is 4850 fluorescence intensity (a.u.).

In the case of “ATATCAATTAATGCTTCAAGATTAGCACCCATATTATATGCGGAGTCACCTAGTGCAG”, the binding signal was 35100 fluorescence intensity (a.u.).

In the case of “TTAATGACTATTTAGTTGACATGTAAGAAACAGGGGATTTCGGAGTCACCTAGTGCAG”, the binding signal is 3450 fluorescence intensity (a.u.).

In the case of “TTTAGTATATAATAGATAGATAGATAGAAGATTTGTACTACGGAGTCACCTAGTGCAG”, the binding signal was 4500 fluorescence intensity (a.u.).

On to “TTTATAACATTGTTAATTGATTAGGCATGCAATGCCATATCGGAGTCACCTAGTGCAG”, for which the binding signal is 32300 fluorescence intensity (a.u.).

As for “GAAGTTTAATTATCATAAGATTGTGATGGTTATGTATGGTCGGAGTCACCTAGTGCAG”, the binding signal is 31700 fluorescence intensity (a.u.).

Consider “TACAATCTGATTAATTAATTAGCACGGAAAATAATGTCAACGGAGTCACCTAGTGCAG”, for which the binding signal was 59200 fluorescence intensity (a.u.).

Take “CTCAAGCTTAATTAAGCTCGTAATCTCATATAACCTCTTTCGGAGTCACCTAGTGCAG”: the binding signal is 57900 fluorescence intensity (a.u.).

As to “AGAGAATTGAATTAATCCGTGTGATATATCACTAAAATTCCGGAGTCACCTAGTGCAG”, the binding signal is 5900 fluorescence intensity (a.u.).

“TATCTCTAATTTAGTTAATTTAACTTGTTGATCGATCGCTCGGAGTCACCTAGTGCAG”: the binding signal was 21700 fluorescence intensity (a.u.).

Regarding “ACACACAGCGGCAAAATTGACACATTACACATCAGGAATCCGGAGTCACCTAGTGCAG”, the binding signal is 5060 fluorescence intensity (a.u.).

“TTAATTGATTGATTGATTGATTAATCCGTTGTGAATCTAACGGAGTCACCTAGTGCAG”: the binding signal is 61500 fluorescence intensity (a.u.).
